Shown are actives, neighbours in structure and some others; about 4% of the full set was active somewhere.
HIF-2a inh = HIF-2a reporter inhibitors, primary screen, luminescence, 786-0 RCC cells; actives 0.72% (n = 360,000); 786-0 RCC cells HIF-2a reporter, luciferase luminescence, overnight; inhibition, % at 18.8 µM;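 active means inhibition of the luminescence signal of 40% or more relative to plate controls, in a single-dose primary screen at 18.75 µM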
KKLEB tox = cytotoxicity in KKLEB CF airway cells, primary screen, cytotoxicity control for CF NF-kB inhibitor project, cell-based, uHTS, fluorescence assay plates; KKLEB CF airway cells viability, ATPlite luminescence, overnight; stronger effect = lower value; cells stimulated with P. aeruginosa culture filtrate; activity change (cytotoxicity), % at 5 µM; actives 0.36% (n = 360,000); AID 602141, 2011;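 active means corrected activity change at or below -50% at 5 µM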
TROY signal inh = inhibitors of TROY-driven NF-kB signaling, primary screen, Q293 LMP1-TROYcd cells, NF-kB luciferase, uHTS; Q293 LMP1-TROYcd NF-kB luciferase reporter, 4 h; inhibition, % at 10 µM; actives 0.98% (n = 360,000); AID 1347056, 2019;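 active means compounds whose plate-normalised and pattern-corrected inhibition of the luciferase reporter signal at the single screening dose is 50% or more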
TWEAK Fn14 block = inhibitors of TWEAK-Fn14 signaling, primary screen, luciferase reporter cells, uHTS; AID 1159606, 2016; actives 2% (n = 360,000); inhibition, % at 10 µM; TWEAK-stimulated Fn14 reporter cells, luciferase luminescence, 8 h; in the data active means inhibition above about 50%
Peg3 prom inh = Peg3 promoter-driven luciferase inhibitors, primary screen, cell-based, HeLa, luciferase luminescence; inhibition, % at 20 µM; HeLa PEG-Prom luciferase reporter, overnight; actives 1.7% (n = 360,000); AID 588405, 2011;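 active means inhibition of at least 50% at 20 µM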
CF NFkB block = inhibitors of PAF-induced NF-kB signaling, primary screen, cell-based, GFP fluorescence, uHTS; inhibition, % at 5 µM; actives 0.86% (n = 360,000); KKLEB NF-kB-GFP reporter, GFP fluorescence overnight;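 active means at least 50% inhibition at 5 µM, scaled per plate between neutral and stimulator controls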;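 further: PAF is a Pseudomonas aeruginosa culture filtrate used as stimulus; plate controls were PAF-stimulated DMSO wells for no effect and unstimulated DMSO wells for full effect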
* hit, by the source's call; . = no result given.

SMILES	HIF-2a inh	KKLEB tox	TROY signal inh	TWEAK Fn14 block	Peg3 prom inh	CF NFkB block
CC1CCCCN1S(=O)(=O)c1ccc(C(=O)Nc2nnc(-c3ccccc3Cl)o2)cc1 (configuration not stated)	21	13	2	-13	42	12
Cn1c(C(=O)O)c(CC(=O)Nc2ccc(F)cc2F)c2ccccc21	11	4	0	20	4	-11
CN(CC1CCCO1)S(=O)(=O)c1ccc(C(=O)Nc2nc(-c3ccccn3)cs2)cc1 (configuration not stated)	25	27	30	23	54*	-21
CN1CCCN(S(=O)(=O)c2ccc3ccccc3c2)CC1	9	-6	-4	9	-12	6
Cc1ccc(NC(=O)CSc2ccccc2NC(=O)c2ccccc2Cl)cc1Cl	-106	-9	17	73*	-23	8
CSc1ccc(C(=O)Nc2cc(S(=O)(=O)N3CCOCC3)ccc2N2CCOCC2)cc1[N+](=O)[O-]	17	-16	7	-26	12	12
Cc1cc(C(=O)COC(=O)c2ccccc2NCCO)c(C)n1CC1CCCO1 (configuration not stated)	-22	7	40	62*	-99	28
CC(NC(=O)COC(=O)CN1C(=O)C2CCCCC2C1=O)c1ccccc1 (configuration not stated)	2	-17	4	0	0	28
Nc1c2c(nc3sc4c(c13)CCCC4)-c1ccccc1CC2	-276	-34	56*	44	-232	-10
Cc1cccc(NC(=O)c2ccc(S(=O)(=O)N3CC(C)OC(C)C3)cc2)n1 (configuration not stated)	11	6	6	22	-3	1
Cc1ccc(Nc2nc(N)c3ccccc3n2)cc1Cl	-106	-46	16	68*	-87	1
CSc1nc2cc(Oc3cccc(Cl)c3Cl)c(Cl)cc2[nH]1	9	28	56*	23	31	35
O=[N+]([O-])c1cccc(C=NNc2ccc3ccccc3n2)c1O	-70	-16	75*	97*	18	-11
COc1cc(-c2cc(NC=O)c3ncc(-c4cccc(C(F)(F)F)c4)n3c2)cc(OC)c1OC	-17	-4	2	-5	52*	-9
COc1cccc(-c2cnc(C(O)c3cc(C)cc(C)c3)[nH]2)c1 (configuration not stated)	-8	6	-10	31	17	-31
Cc1ccc(Nc2nc(CSc3nnnn3C)cs2)cc1	-192	-5	33	63*	-243	-21
CC(C)(C)c1ccc(-c2nc3cc(N)ccc3o2)cc1	-93	-49	64*	69*	-170	18
Cc1[nH]c2ccccc2c1C1=CC(=O)C=CC1=O	16	-13	7	46	76*	74*
CCCCN1C(=O)C(CC(=O)NCCCN(C)C)CC(C(=O)N2CCCCCC2)=C1C (configuration not stated)	12	.	-3	5	.	.
CN[C@@H](CO)C(=O)NC[C@H]1O[C@@H](n2cc(C)c(=O)[nH]c2=O)C[C@@H]1O	-4	16	-1	-15	-12	-7
Cc1ccc2c(c1)C(=O)C(=O)N2Cc1ccc(F)cc1	9	-16	-15	14	10	3
COC(=O)c1c(NC(=O)C2CC=CCC2C(=O)O)sc2c1CCCCC2 (configuration not stated)	2	5	2	96*	7	-26
COc1cc(C(=O)Nc2ccc(-c3nc4cc(C)ccc4o3)c(O)c2)cc(OC)c1OC	-6	-17	2	52*	70*	20
O=S1(=O)N[C@H](Cc2ccccc2)COc2cccc(N3CCSCC3)c21	13	.	-24	-3	.	.
CC(C)NC(=O)C1(C)CCN1Cc1cccc(C#N)c1 (configuration not stated)	5	9	1	5	1	-17
Cc1nc2c(-c3ccccc3)cnn2c(N)c1-c1ccccc1	32	-65*	77*	98*	40	-15
CCN1CSC(=S)N(Cc2ccccc2)C1	25	5	-2	5	16	9

Compound activity as filed in PubChem BioAssay.
